Results taken from the supplement of paper PMC3545927.
The other results are listed elsewhere or left out. The true hit rate is not given.

Biological target: furin, P09958
Experiment: furin cleavage Z-score vs untreated control; higher = more cleavage, active = 3.5 or more, inactive = 1 or less, 8 variable residues between constant flanks
Method in brief: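 Abundance of DNA freed from bead-bound 8-mer peptide–cDNA fusions by purified furin was measured as sequencing read counts after PCR adapter tagging. Cutting ran 7.5, 15 or 30 min in 0.01 ml of 50 mM HEPES pH 7.5 with CaCl2 and NaCl at 1:10 enzyme:substrate. The cleavage Z-score expresses these log counts against furin-free reactions after lowess adjustment and median absolute deviation scaling.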

Sequence of furin, P09958 (P09958 whole entry): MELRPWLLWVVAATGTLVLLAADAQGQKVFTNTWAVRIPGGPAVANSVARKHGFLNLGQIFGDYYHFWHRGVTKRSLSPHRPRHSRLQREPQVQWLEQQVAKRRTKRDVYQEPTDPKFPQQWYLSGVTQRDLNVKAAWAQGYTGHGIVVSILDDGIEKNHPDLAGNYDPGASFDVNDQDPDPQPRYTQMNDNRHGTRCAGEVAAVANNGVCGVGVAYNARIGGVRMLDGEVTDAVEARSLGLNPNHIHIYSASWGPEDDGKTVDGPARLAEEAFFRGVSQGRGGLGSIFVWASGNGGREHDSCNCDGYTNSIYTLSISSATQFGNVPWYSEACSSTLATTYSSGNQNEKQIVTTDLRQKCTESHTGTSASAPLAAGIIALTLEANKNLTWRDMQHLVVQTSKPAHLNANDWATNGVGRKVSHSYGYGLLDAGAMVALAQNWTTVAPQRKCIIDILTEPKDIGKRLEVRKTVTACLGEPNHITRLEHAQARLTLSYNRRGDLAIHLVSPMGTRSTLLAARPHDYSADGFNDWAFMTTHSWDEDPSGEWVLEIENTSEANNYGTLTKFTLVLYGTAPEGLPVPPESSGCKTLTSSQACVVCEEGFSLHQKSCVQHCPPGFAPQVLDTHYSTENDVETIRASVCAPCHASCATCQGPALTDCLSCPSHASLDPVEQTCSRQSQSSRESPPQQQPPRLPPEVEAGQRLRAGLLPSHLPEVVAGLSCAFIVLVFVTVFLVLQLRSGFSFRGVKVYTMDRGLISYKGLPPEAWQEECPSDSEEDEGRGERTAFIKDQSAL

In the case of CACREVPCHRAGNASASA [HC2440], the “furin cleavage Z-score” value (7.5 min) is reported as -0.508 (inactive), the “furin cleavage Z-score” value (15 min) is reported as -2.04 (inactive) and the “furin cleavage Z-score” value (30 min) is reported as -1.44 (inactive).

CASIRRQKREAGNASASA [FS-563] was tested, and the “furin cleavage Z-score” value (7.5 min) was 11.3 (active), the “furin cleavage Z-score” value (15 min) was 10.3 (active) and the “furin cleavage Z-score” value (30 min) was 8.38 (active).

CAWRQEMGGNAGNASASA [HC1277] was tested, and the “furin cleavage Z-score” value (7.5 min) was 0.884 (inactive), the “furin cleavage Z-score” value (15 min) was -0.41 (inactive) and the “furin cleavage Z-score” value (30 min) was 1.35.

In the case of CAQTNWQKLEAGNASASA [HC1036], the “furin cleavage Z-score” value (7.5 min) is reported as 0.636 (inactive), the “furin cleavage Z-score” value (15 min) is reported as -0.515 (inactive) and the “furin cleavage Z-score” value (30 min) is reported as -0.384 (inactive).

For CATVLDQAETAGNASASA [HC826], the “furin cleavage Z-score” value (7.5 min) was 1.14, the “furin cleavage Z-score” value (15 min) was 0.395 (inactive) and the “furin cleavage Z-score” value (30 min) was -0.728 (inactive).

For CATVRRQKREAGNASASA [FS-1175], the “furin cleavage Z-score” value (7.5 min) was 12.4 (active), the “furin cleavage Z-score” value (15 min) was 13.7 (active) and the “furin cleavage Z-score” value (30 min) was 9.11 (active).

CASERSQPRGAGNASASA [HC187] was tested, and the “furin cleavage Z-score” value (7.5 min) was 0.546 (inactive), the “furin cleavage Z-score” value (15 min) was 0.429 (inactive) and the “furin cleavage Z-score” value (30 min) was 0.503 (inactive).

CAPRRRKGRNAGNASASA [FS-1473] was tested, and the “furin cleavage Z-score” value (7.5 min) was 10.1 (active), the “furin cleavage Z-score” value (15 min) was 11.5 (active) and the “furin cleavage Z-score” value (30 min) was 9.35 (active).

CAAKRRQKREAGNASASA [FS-1110] was tested, and the “furin cleavage Z-score” value (7.5 min) was 12.9 (active), the “furin cleavage Z-score” value (15 min) was 13 (active) and the “furin cleavage Z-score” value (30 min) was 8.62 (active).

For CAYFSMVGNWAGNASASA [HC341], the “furin cleavage Z-score” value (7.5 min) was -0.31 (inactive), the “furin cleavage Z-score” value (15 min) was -0.533 (inactive) and the “furin cleavage Z-score” value (30 min) was -2.31 (inactive).

CAVLSRQKREAGNASASA [FS-206] was tested, and the “furin cleavage Z-score” value (7.5 min) was 11.7 (active), the “furin cleavage Z-score” value (15 min) was 9.59 (active) and the “furin cleavage Z-score” value (30 min) was 8.73 (active).

In the case of CAPRRRQQREAGNASASA [FS-1551], the “furin cleavage Z-score” value (7.5 min) is reported as 6.3 (active), the “furin cleavage Z-score” value (15 min) is reported as 4.83 (active) and the “furin cleavage Z-score” value (30 min) is reported as 5.13 (active).

For CAVLSDFKTWAGNASASA [HC1154], the “furin cleavage Z-score” value (7.5 min) was -0.128 (inactive), the “furin cleavage Z-score” value (15 min) was -0.333 (inactive) and the “furin cleavage Z-score” value (30 min) was -0.963 (inactive).

CAPRRHWTTQAGNASASA [HC308] was tested, and the “furin cleavage Z-score” value (7.5 min) was 0.172 (inactive), the “furin cleavage Z-score” value (15 min) was -0.306 (inactive) and the “furin cleavage Z-score” value (30 min) was 0.325 (inactive).

For CACKPLLREEAGNASASA [HC1229], the “furin cleavage Z-score” value (7.5 min) was -2.56 (inactive), the “furin cleavage Z-score” value (15 min) was 0.033 (inactive) and the “furin cleavage Z-score” value (30 min) was 0.531 (inactive).

With CATTPCAGSWAGNASASA [HC61] the “furin cleavage Z-score” value (7.5 min) was -1.21 (inactive), the “furin cleavage Z-score” value (15 min) was 0.988 (inactive) and the “furin cleavage Z-score” value (30 min) was 1.04.

In the case of CASFDPLVAEAGNASASA [HC1288], the “furin cleavage Z-score” value (7.5 min) is reported as -1.29 (inactive), the “furin cleavage Z-score” value (15 min) is reported as -0.652 (inactive) and the “furin cleavage Z-score” value (30 min) is reported as 0.659 (inactive).

In the case of CAEARRTMRSAGNASASA [FS-228], the “furin cleavage Z-score” value (7.5 min) is reported as 6.84 (active), the “furin cleavage Z-score” value (15 min) is reported as 6.18 (active) and the “furin cleavage Z-score” value (30 min) is reported as 7.34 (active).

In the case of CACAVRHMRSAGNASASA [FS-1513], the “furin cleavage Z-score” value (7.5 min) is reported as 0.659 (inactive), the “furin cleavage Z-score” value (15 min) is reported as 0.712 (inactive) and the “furin cleavage Z-score” value (30 min) is reported as 1.2.

For CAWLERTMRSAGNASASA [FS-108], the “furin cleavage Z-score” value (7.5 min) was 4.21 (active), the “furin cleavage Z-score” value (15 min) was 5.66 (active) and the “furin cleavage Z-score” value (30 min) was 4.38 (active).

For CALEVVTSTWAGNASASA [HC987], the “furin cleavage Z-score” value (7.5 min) was 0.41 (inactive), the “furin cleavage Z-score” value (15 min) was 0.551 (inactive) and the “furin cleavage Z-score” value (30 min) was 1.7.

In the case of CAEVVTSTWAAGNASASA [HC2243], the “furin cleavage Z-score” value (7.5 min) is reported as -0.622 (inactive), the “furin cleavage Z-score” value (15 min) is reported as 0.588 (inactive) and the “furin cleavage Z-score” value (30 min) is reported as -0.814 (inactive).

CAVVCCSMIYAGNASASA [HC2064] was tested, and the “furin cleavage Z-score” value (7.5 min) was -0.191 (inactive), the “furin cleavage Z-score” value (15 min) was -0.994 (inactive) and the “furin cleavage Z-score” value (30 min) was 0.202 (inactive).

For CACVRRSPCAAGNASASA [FS-2118], the “furin cleavage Z-score” value (7.5 min) was -0.381 (inactive), the “furin cleavage Z-score” value (15 min) was -1.71 (inactive) and the “furin cleavage Z-score” value (30 min) was -0.39 (inactive).

In the case of CAGSSRRFRAAGNASASA [FS-1003], the “furin cleavage Z-score” value (7.5 min) is reported as -0.163 (inactive), the “furin cleavage Z-score” value (15 min) is reported as 1.3 and the “furin cleavage Z-score” value (30 min) is reported as 2.13.

For CACFRKHPDAAGNASASA [HC453], the “furin cleavage Z-score” value (7.5 min) was -1.37 (inactive), the “furin cleavage Z-score” value (15 min) was -1.46 (inactive) and the “furin cleavage Z-score” value (30 min) was -0.48 (inactive).

CAGSPRSKRAAGNASASA [FS-788] was tested, and the “furin cleavage Z-score” value (7.5 min) was 11.2 (active), the “furin cleavage Z-score” value (15 min) was 9.92 (active) and the “furin cleavage Z-score” value (30 min) was 8.49 (active).

In the case of CACFRRSKRAAGNASASA [FS-1514], the “furin cleavage Z-score” value (7.5 min) is reported as 9.65 (active), the “furin cleavage Z-score” value (15 min) is reported as 9.01 (active) and the “furin cleavage Z-score” value (30 min) is reported as 6.16 (active).

With CARWRRTKGAAGNASASA [FS-1873] the “furin cleavage Z-score” value (7.5 min) was -0.133 (inactive), the “furin cleavage Z-score” value (15 min) was -1.53 (inactive) and the “furin cleavage Z-score” value (30 min) was -0.0248 (inactive).

With CARWRRSKRAAGNASASA [FS-959] the “furin cleavage Z-score” value (7.5 min) was 11.1 (active), the “furin cleavage Z-score” value (15 min) was 11.6 (active) and the “furin cleavage Z-score” value (30 min) was 8.46 (active).

With CAGSPPSVASAGNASASA [HC1257] the “furin cleavage Z-score” value (7.5 min) was -0.959 (inactive), the “furin cleavage Z-score” value (15 min) was -1.08 (inactive) and the “furin cleavage Z-score” value (30 min) was 0.309 (inactive).

For CAGVLTTSCGAGNASASA [HC1512], the “furin cleavage Z-score” value (7.5 min) was -0.572 (inactive), the “furin cleavage Z-score” value (15 min) was 0.491 (inactive) and the “furin cleavage Z-score” value (30 min) was -0.869 (inactive).

In the case of CAATQLRRHIAGNASASA [HC288], the “furin cleavage Z-score” value (7.5 min) is reported as -0.217 (inactive), the “furin cleavage Z-score” value (15 min) is reported as 0.529 (inactive) and the “furin cleavage Z-score” value (30 min) is reported as 1.16.

In the case of CAYASRGIRPAGNASASA [FS-1618], the “furin cleavage Z-score” value (7.5 min) is reported as -0.625 (inactive), the “furin cleavage Z-score” value (15 min) is reported as -0.502 (inactive) and the “furin cleavage Z-score” value (30 min) is reported as -1.11 (inactive).

CAAGARLVVLAGNASASA [HC830] was tested, and the “furin cleavage Z-score” value (7.5 min) was 1.19, the “furin cleavage Z-score” value (15 min) was 0.934 (inactive) and the “furin cleavage Z-score” value (30 min) was 0.0298 (inactive).

In the case of CAGGQRKKRAAGNASASA [FS-1125], the “furin cleavage Z-score” value (7.5 min) is reported as 8.55 (active), the “furin cleavage Z-score” value (15 min) is reported as 7.61 (active) and the “furin cleavage Z-score” value (30 min) is reported as 6.45 (active).

In the case of CAAQQRKKRAAGNASASA [FS-1306], the “furin cleavage Z-score” value (7.5 min) is reported as 6.17 (active), the “furin cleavage Z-score” value (15 min) is reported as 6.15 (active) and the “furin cleavage Z-score” value (30 min) is reported as 6.14 (active).

CASHQKKKRAAGNASASA [FS-1486] was tested, and the “furin cleavage Z-score” value (7.5 min) was 4.35 (active), the “furin cleavage Z-score” value (15 min) was 2.8 and the “furin cleavage Z-score” value (30 min) was 4.35 (active).

For CAAGARKKRAAGNASASA [FS-970], the “furin cleavage Z-score” value (7.5 min) was 6.63 (active), the “furin cleavage Z-score” value (15 min) was 6.95 (active) and the “furin cleavage Z-score” value (30 min) was 6.49 (active).

For CAGGQIVGGVAGNASASA [HC174], the “furin cleavage Z-score” value (7.5 min) was -1.23 (inactive), the “furin cleavage Z-score” value (15 min) was -1.41 (inactive) and the “furin cleavage Z-score” value (30 min) was -1.78 (inactive).

With CAAGAGAGAGAGNASASA [NE3] the “furin cleavage Z-score” value (7.5 min) was -0.934 (inactive), the “furin cleavage Z-score” value (15 min) was -0.656 (inactive) and the “furin cleavage Z-score” value (30 min) was -0.752 (inactive).

CALREVPCHRAGNASASA [HC2425] was tested, and the “furin cleavage Z-score” value (7.5 min) was -0.109 (inactive), the “furin cleavage Z-score” value (15 min) was -0.538 (inactive) and the “furin cleavage Z-score” value (30 min) was -0.256 (inactive).

For CAEVPCHEPSAGNASASA [HC2372], the “furin cleavage Z-score” value (7.5 min) was -0.836 (inactive), the “furin cleavage Z-score” value (15 min) was 1.11 and the “furin cleavage Z-score” value (30 min) was -0.669 (inactive).

CAGAPPCVIGAGNASASA [HC443] was tested, and the “furin cleavage Z-score” value (7.5 min) was 1.73, the “furin cleavage Z-score” value (15 min) was -1.15 (inactive) and the “furin cleavage Z-score” value (30 min) was -0.113 (inactive).
